# KKLEB tox – counter-screen for CF NF-kB inhibitors: cytotoxicity; KKLEB CF airway cells viability, ATPlite luminescence, overnight; hits give low values; cells stimulated with P. aeruginosa culture filtrate; activity change (cytotoxicity), % at 5 µM; 0.36% of 360,000 active; AID 602141;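 active = corrected activity change at or below -50% at 5 µM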
# LGR2 antag – blocks bursicon-induced cAMP signaling via Drosophila LGR2; HEK293 LGR2, CRE-luciferase, bursicon-stimulated, 4 h; inhibition, % at 9.99 µM; 0.35% of 380,000 active;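 active = drop in luminescence signal, shown as inhibition above about 50% in the replicate tests, limit read from the data, passing the limit was not always enough; inconclusive = probably only some replicates passing the limit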;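 also: agonist challenge used bursicon conditioned medium at about half maximal strength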
# Shn3 3UTR inh – inhibitors of Schnurri-3 3'UTR reporter in osteoblasts; 0.52% of 360,000 active; Clone20 osteoblast Shn3 3'UTR firefly luciferase, 24 h; inhibition, % at 12.5 µM;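 active = mean inhibition of at least 75% with every replicate also reaching 75%; inconclusive = mean inhibition at least 75% but some replicate below; inactive = mean inhibition below 75%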;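 also: 0% = median of neutral control wells and 100% = pilot-screen positive control compound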
# EWS-Fli inh – blocks EWS/Fli oncoprotein-driven transcription | A673 NR0B1-luciferase reporter, viability-normalised | 0.67% of 350,000 active | inhibition, % at 12.6 µM;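 active = mean inhibition of at least 50% after viability correction, with every replicate also passing that limit; inconclusive = mean reaches 50% but only one of two replicates passes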;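 also: firefly luciferase signal divided by Alamar Blue viability fluorescence both relative to DMSO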
# PAX8 inh HTS – inhibitors of PAX8 transcriptional activity in RMG-I cells; RMG-I TPO-luciferase reporter, SteadyGlo, 24 h; inhibition, % at 12.6 µM; 1.2% of 360,000 active; AID 652154;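 active = mean replicate inhibition at least 60% with every replicate also reaching 60%; inconclusive = only one of the two criteria is met; inactive = mean below 60% and not all replicates reaching 60%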;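 also: luciferase light reporting Pax8 driven TPO promoter activity; plate controls were median of neutral control wells for no effect and mitoxantrone controls for full effect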
# CF NFkB block – cystic fibrosis NF-kB activation inhibition; KKLEB NF-kB-GFP reporter, PAF-induced, GFP fluorescence overnight; inhibition, % at 5 µM; 0.86% of 360,000 active;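 active = at least 50% inhibition at 5 µM, scaled per plate between neutral and stimulator controls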;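 also: PAF is a Pseudomonas aeruginosa culture filtrate used as stimulus; plate controls were PAF-stimulated DMSO wells for no effect and unstimulated DMSO wells for full effect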
# * hit, by the source's call; ? = inconclusive; . = no result given; ! = not confirmed by another sample. In the library only some 2% were active in any assay of this set; here they are far more common.
SMILES,KKLEB tox,LGR2 antag,Shn3 3UTR inh,EWS-Fli inh,PAX8 inh HTS,CF NFkB block
CO[C@@H]1CC[C@@H]2CCN(C)C(=O)[C@H](C)N(C)C(=O)c3cccc(C#N)c3OC[C@H]1O2,.,2.6,.,-7.1,-6.0,.
Cc1ccc(N(CCC#N)C(=O)CCl)cc1C,-25.6,-0.8,-7.8,71.7*,?,24.5
C=CCn1c(SC(F)F)nc2scc(-c3ccco3)c2c1=O,4.4,-10.1,-23.5,13.0,82.0*,3.7
Cc1ccc(Nc2cc(=O)oc3ccccc23)c(C)c1,-11.0,.,20.3,.,.,19.6
O=C1C(Cl)=C(Nc2ccc(O)cc2)C(=O)c2ccccc21,-81.6*,37.2,91.8*,57.3*,48.5,108.4*
CCN1CCN(Cc2ccc(NC(=O)c3ccc(C)c(NC(=O)c4nccn4C)c3)cc2C(F)(F)F)CC1,1.2,1.1,15.7,4.8,6.5,27.7
CCOC(=O)C1=C(CC)Nc2ccccc2N=C1NC(=O)c1cc(C)on1,-16.0,-1.5,-4.2,0.1,-5.6,6.8
CN1[C@@H]2c3ccc(-c4ccncc4)c(=O)n3C[C@@H]2[C@@H](CO)[C@@H]1C(=O)N1CCc2ccccc2C1,.,-9.9,.,4.5,-0.4,.
Cc1ccc(S(=O)(=O)Nc2ccc3c(c2)C(=O)N([C@@H](C)CO)C[C@@H](C)[C@H](CN(C)S(=O)(=O)c2ccc(Cl)cc2)OCCCC[C@@H](C)O3)cc1,.,-5.7,.,10.5,84.3*,.
C[C@@H]1CN([C@H](C)CO)C(=O)c2cc(NC(=O)Nc3cccc4ccccc34)ccc2O[C@@H](C)CCCCO[C@@H]1CN(C)S(=O)(=O)c1cccs1,.,0.2,.,0.9,-5.1,.
COc1ccc(CCNC(=O)c2cc(C(=O)c3cc(Cl)ccc3O)cn(CCc3ccc(OC)cc3)c2=O)cc1,-4.2,6.4,20.9,.,80.2*,15.5
C=CC[C@@]12N=C(c3ccc(OCCCO)cc3)O[C@@H]1c1ccccc1CN(CCS(=O)(=O)c1ccccc1)C2=O,.,.,.,5.2,76.7*,.
C[C@H](CO)N1C[C@H](C)[C@H](CN(C)C(=O)C2CCC2)Oc2ncc(-c3cccc(F)c3)cc2C1=O,.,5.5,.,-4.2,4.8,.
FC(F)(F)c1cc(CCN2CCNC[C@@H]2CC2CCCCC2)cc(C(F)(F)F)c1,-22.3,13.4,3.2,54.6*,11.3,19.9
N#C/C(=C(/O)CCl)c1nc2ccccc2[nH]1,-11.8,4.5,9.2,11.9,38.6,11.9
COC(=O)C1=C(C)NC(C)=C([N+](=O)[O-])C1c1ccccc1C(F)(F)F (stereo unspecified),6.1,-3.6,93.0*!,-17.4,-4.9,-35.0
CC(=O)Nc1ccc2c(c1)C(=O)N(C)[C@H]1CC[C@@H](CC(=O)NCC3CCCCC3)O[C@H]1CO2,.,-13.1,.,2.1,13.3,.
C=CC(=O)Nc1sc2c(c1C(N)=O)CCCC2,-9.7,.,-0.5,-13.1,80.0*,49.7
Cc1c(-c2ccccc2)nc(N)c(C#N)c1-c1cccnc1,-15.7,1.1,-4.4,13.2,10.6,21.6
O=C1CN(S(=O)(=O)Cc2ccccc2)C[C@@H]2[C@@H](c3ccc(C#Cc4ccc(F)cc4)cc3)[C@@H](CO)N12,.,42.1,.,17.7,105.9*,.
COC(=O)[C@H]1[C@H](CO)[C@H]2Cn3c(cccc3=O)[C@H]2N1C(=O)C1CCC1,.,9.3,.,3.3,.,.
CC12CCC(=O)C=C1CCC1C2CCC2(C)C(c3csc(N)n3)CCC12 (stereo unspecified),-18.2,8.2,75.4,7.9,29.8,38.5
CO[C@@H]1CN(C)C(=O)c2ccc(NC(=O)C3CC3)cc2OC[C@H](C)N(C(=O)Cc2ccccn2)C[C@H]1C,.,8.7,.,-5.1,-21.1,.
O=C1/C(=C/c2ccccc2O)SC(=S)N1Cc1cccnc1,0.4,82.8*,-46.5,48.7,-12.7,51.1*
COc1ccc2nc(C)cc(SCC(=O)N/N=C/c3ccc(O)cc3O)c2c1,-14.2,14.2,86.9*,.,53.1,11.8
SMILES,KKLEB tox,LGR2 antag,Shn3 3UTR inh,EWS-Fli inh,PAX8 inh HTS,CF NFkB block
Cc1ccc(S(=O)(=O)Nc2ccc3c(c2)C(=O)N([C@@H](C)CO)C[C@H](C)[C@H](CN(C)S(=O)(=O)c2ccc(Cl)cc2)OCCCC[C@@H](C)O3)cc1,.,18.8,.,11.2,44.8,.
COc1ccccc1-c1nnc2sc(C3CCCCC3)nn12,4.6,-28.7,11.9,.,.,3.0
O=C1NC[C@H](c2ccccc2)OC(=O)[C@H](Cc2ccc(F)cc2)C/C=C\C[C@H]1CC(=O)N(CCO)Cc1ccccc1,-86.4*,58.4*,16.2,23.9,82.6*,102.5*
CCCc1cc(=O)oc2c(CNc3ccc(OCC)cc3)c(O)ccc12,-2.8,-0.2,-10.7,-2.5,-9.5,52.8*
COc1ccc(NC(C)=O)c(C)c1,2.5,-15.1,6.9,0.0,-4.8,-14.5
COc1ccc2c3c([nH]c2c1)[C@@H](CO)N(Cc1ccccc1)CC31CN(C(=O)NC(C)C)C1,.,-1.5,.,5.4,.,.
C[C@H](NC(=O)C[C@@H]1CC[C@H](NC(=O)C2CCC2)[C@H](CO)O1)c1ccccc1,.,16.9,.,-2.9,-5.5,.
COc1ccc(S(=O)(=O)Nc2ccccc2C(=O)Nc2nc(-c3ccc(F)cc3)cs2)cc1OC,-41.1,25.4,-0.6,.,.,51.7*
C[C@@H]1CN([C@@H](C)CO)S(=O)(=O)c2ccc(C#Cc3ccc(F)cc3)cc2O[C@H]1CN(C)C(=O)NC1CCCCC1,.,34.3,.,-3.6,99.0*,.
Cc1ccccc1OCCc1c(C)[nH]c(=S)[nH]c1=O,-7.1,-161.8,-14.3,54.9*,39.4,25.4
C[C@@H]1CCCCO[C@H](CN(C)C(=O)Nc2ccccc2)[C@H](C)CN([C@H](C)CO)C(=O)c2cc(NC(=O)c3ccncc3)ccc2O1,.,-18.3,.,-4.3,-3.9,.
C[C@H]1CCCCO[C@@H](CN(C)S(=O)(=O)c2ccc(F)cc2)[C@@H](C)CN([C@@H](C)CO)C(=O)c2cc(NS(=O)(=O)c3ccc(Cl)cc3)ccc2O1,.,15.3,.,-4.0,68.6*,.
C[C@H](CO)N1C[C@H](C)[C@@H](CN(C)C(=O)NC2CCCCC2)Oc2cc(C#Cc3ccc(F)cc3)ccc2S1(=O)=O,.,41.9,.,5.5,82.2*,.
Cc1cc(C2=NNC(=NC3CC3)SC2)c(C)n1-c1ccccc1,-14.4,-3.9,94.1*,89.3*,77.0*,-9.6
CO[C@@H](CN(C)S(=O)(=O)c1ccccc1)[C@@H](C)CN(C(=O)Nc1ccccc1F)[C@H](C)CO,.,-7.2,.,-0.9,.,.
Cc1ccc(S(=O)(=O)N(C)C[C@@H]2OCCCC[C@H](C)Oc3ccc(NS(=O)(=O)c4cccs4)cc3C(=O)N([C@@H](C)CO)C[C@H]2C)cc1,.,-5.6,.,-2.7,15.6,.
